# Measurements: PubChem BioAssay (Tox21)
# Unmarked numbers belong to inactive results. Results filed as inconclusive are left out. A call without a number means that no potency is given here. Activity calls are given as the source filed them. Unless noted, calls come from the whole dose curve; as a rule, active = well fitted curve in the direction sought with a large enough effect in the repeat runs; inconclusive = weak or mixed curves; inactive = no such curve, though single readings can be large; an effect the other way counts as inactive or inconclusive.
# Columns and labels:
# [1] = biological target: Estrogen receptor beta (Homo sapiens) (UniProt Q92731); assay: qHTS assay to identify small molecule agonists of the estrogen receptor beta (ER-beta) signaling pathway (AID 1259377; active = well fitted activation curve with a large enough effect in the signal ratio in the repeat runs, not every such curve was filed as active; the % refers to the signal ratio)
# Summary of the method: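 Ratiometric beta-lactamase FRET read-out came after 2 h substrate loading at room temperature. It followed 16 h compound treatment at 37C of GripTite HEK293T cells carrying a UAS-bla reporter, plated in 2% charcoal-stripped FBS medium.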
# [2] = biological target: Estrogen receptor beta (Homo sapiens) (UniProt Q92731); assay: qHTS assay to identify small molecule antagonists of the estrogen receptor beta (ER-beta) signaling pathway (AID 1259378; active = well fitted inhibition curve with a large enough effect in the signal ratio in the repeat runs, not every such curve was filed as active; the % refers to the signal ratio)
# Summary of the method: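 ER-beta-UAS-bla HEK293T (GripTite) cells in 2% charcoal-stripped FBS medium were preincubated 6 hr at 37C, dosed with compound, then stimulated with 1 nM E2 (final) for 16 hr; beta-lactamase reporter read by B/G FRET fluorescence after 2 hr substrate loading.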
# [3] = qHTS assay to identify small molecule agonists of the androgen receptor (AR) signaling pathway in the presence of an antagonist - cell viability counter screen (AID 1259379);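 note: MDA-kb2 human breast cancer cells carrying an MMTV luciferase reporter; series mostly up to about 92 µM; nearly all actives have a fitted effect of over 25% in size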
# Summary of the method: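 A CellTiter-Fluor read-out measured viability of MDA-kb2 reporter cells (MMTV promoter with AR and GR response elements). Treatment: nilutamide 3.0uM final with compounds at 15 concentrations, 16 hr, 37C, 0% CO2.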
# [4] = qHTS assay to identify small molecule agonists of the estrogen receptor beta (ER-beta) signaling pathway - cell viability counter screen (AID 1259380); note: nearly all actives have a fitted effect of over 30% in size
# Summary of the method: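 Cells used were ER-beta-UAS-bla HEK293T in medium with 2% charcoal-stripped FBS. They were treated for 16 hr at 37C. Viability came from CellTiter-Glo luminescence.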
# [5] = qHTS assay to identify small molecule antagonists of the estrogen receptor beta (ER-beta) signaling pathway - cell viability counter screen (AID 1259382); note: nearly all actives have a fitted effect of over 55% in size; note: potency is the fitted concentration of half-maximal effect; for activity change, negative = cytotoxicity: series mostly up to about 92 µM
# Summary of the method: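 Agonist-stimulated (1nM E2) ER-beta-UAS-bla HEK293T cells are incubated with library compounds for 16 hr at 37C. Cell viability is then assessed in the reporter-assay wells by adding CellTiter-Glo and reading luminescence after 30 min.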
# [6] = biological target: Estrogen receptor (Homo sapiens) (UniProt P03372); assay: qHTS assay to identify small molecule agonists of the estrogen receptor alpha (ER-alpha) signaling pathway in the presence of an antagonist (AID 1259383; calls by dose curve; note: top concentration of the series differs between compounds; nearly all actives have a fitted effect of over 15% in size)
# Summary of the method: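 Using VM7Luc4E2 cells seeded 24hr before treatment, antagonist ICI-182,780 (10.0nM final) was added, followed by compounds at 15 concentrations. Plates incubated 22hr; ONE-Glo luminescence quantified reporter activity.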
# [7] = qHTS assay to identify small molecule agonists or antagonists of the thyroid stimulating hormone receptor (TSHR) signaling pathway - wild type cell line counter screen (AID 1259384; calls by dose curve)
# Summary of the method: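 Wild-type HEK293 cells were plated 18 h at 37 C/5% CO2, pin-dosed with compound plus Ro20-1724 medium, held 30 min at room temperature, then given cAMP-d2 and anti-cAMP-cryptate; fluorescence was read after 1 h. Fifteen concentrations, triplicate.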
# [8] = biological target: Thyrotropin receptor (Homo sapiens) (UniProt P16473); assay: qHTS assay to identify small molecule antagonists of the thyroid stimulating hormone receptor (TSHR) signaling pathway (AID 1259385; calls by dose curve; note: nearly all actives have a fitted effect of over 20% in size)
# Summary of the method: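 TSHR-HEK293 cells were plated and held 18 h at 37C/5% CO2, then given compound plus Ro20-1724 and stimulated with TSH at 1.5 ng/mL final. After 30 min at room temperature, cAMP was detected with cAMP-d2/anti-cAMP-cryptate (1 h) by fluorescence.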
# [9] = qHTS assay to identify small molecule agonists of the estrogen receptor alpha (ER-alpha) signaling pathway in the presence of an antagonist - cell viability counter screen (AID 1259386);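 note: series mostly up to about 92 µM; cells exposed to compounds for 22 h at 37 °C before the viability read; nearly all actives have a fitted effect of over 30% in size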
# Summary of the method: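 ICI-182,780 at 10.0nM final accompanies the compound titration (15 concentrations, 22hr, 37C) on VM7Luc4E2 cells. The CellTiter-Fluor fluorescence readout runs in the same wells as the luciferase assay.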
# [10] = biological target: Progesterone receptor (Homo sapiens) (UniProt P06401); assay: qHTS assay to identify small molecule agonists of the progesterone receptor (PR) signaling pathway (AID 1346784; calls by dose curve; note: nearly all actives have a fitted effect of over 30% in size)
# Summary of the method: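 Agonist qHTS: compounds pinned onto 3,000 PR-UAS-bla HEK 293T cells per well in charcoal-stripped serum medium, 16hr at 37C, then beta-lactamase activity measured by LiveBLAzer FRET fluorescence after 2 hours at room temperature.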
# [11] = biological target: Progesterone receptor (Homo sapiens) (UniProt P06401); assay: qHTS assay to identify small molecule antagonists of the progesterone receptor (PR) signaling pathway (AID 1346795; active = well fitted inhibition curve with a large enough effect in the signal ratio in the repeat runs, not every such curve was filed as active; the % refers to the signal ratio)
# Summary of the method: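 Antagonist mode with agonist R5020 at 1 nM final and 16 hr incubation at 37C. Reporter was beta-lactamase driven by UAS in HEK293T (PR-UAS-bla), 2% charcoal-stripped serum; signal from LiveBLAzer FRET substrate, 2 hr at room temperature.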
# [12] = qHTS assay to identify small molecule antagonists of the progesterone receptor (PR) signaling pathway - cell viability counter screen (AID 1346798); note: series mostly up to about 92 µM; nearly all actives have a fitted effect of over 50% in size
# Summary of the method: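 Cytotoxicity read as CellTiter-Glo luminescence (30 min, room temperature) in the same wells as the beta-lactamase readout. HEK293T PR-UAS-bla cells in charcoal-stripped 2% FBS received compound and R5020, then 16 h at 37C, 5% CO2.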
# [13] = qHTS assay to identify small molecule agonists of the progesterone receptor (PR) signaling pathway - cell viability counter screen (AID 1346799; calls by dose curve; note: nearly all actives have a fitted effect of over 45% in size; note: potency is the fitted concentration of half-maximal effect)
# Summary of the method: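 Cytotoxicity measured by CellTiter-Glo luminescence (30 min, RT) in the same wells as the PR beta-lactamase agonist read. Those HEK293T cells had 16 h compound treatment at 37 C in 2% charcoal-stripped FBS medium.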
# [14] = qHTS assay to identify small molecule antagonists of the TGF-beta/Smad signaling pathway - cell viability counter screen (AID 1346824); note: nearly all actives have a fitted effect of over 50% in size
# Summary of the method: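 SBE-bla HEK 293T cells were plated overnight at 37 C, then given compounds in DMSO plus TGF-beta1 (added as 0.25 ng/mL solution) for 5 hr. After the bla read, CellTiter-Glo was added to the same wells and luminescence read after 30 min at room temperature.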
# [15] = qHTS assay to identify small molecule agonists of the TGF-beta/Smad signaling pathway - cell viability counter screen (AID 1346829); note: top concentration of the series differs between compounds; nearly all actives have a fitted effect of over 45% in size
# Summary of the method: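 HEK 293T SBE-bla line, 5 hr compound exposure at 37 C, multiplexed CellTiter-Glo viability read by luminescence.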
# [16] = qHTS assay to identify small molecule agonists of the TGF-beta/Smad signaling pathway (AID 1346859; active = well fitted activation curve with a large enough effect in the signal ratio in the repeat runs, not every such curve was filed as active; the % refers to the signal ratio; note: series mostly up to about 77 µM)
# Summary of the method: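 Fluorescence (ex 405 nm; em 460 and 530 nm) was read 2 h after LiveBLAzer FRET substrate at RT. The preceding compound treatment of overnight-plated SBE-bla HEK293T cells lasted 5 h at 37 C.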
# [17] = biological target: Thyrotropin-releasing hormone receptor (Homo sapiens) (UniProt P34981); assay: qHTS assay to identify small molecule antagonists of the thyrotropin-releasing hormone receptor (TRHR) signaling pathway (AID 1346877; active = well fitted inhibition curve with a large enough effect in the repeat runs, not every such curve was filed as active; note: series mostly up to about 51 µM)
# Summary of the method: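 Screening used HEK293 cells engineered with TRHR, with a brief 5 min room-temperature compound exposure preceding addition of TRH to 1 nM. The read-out was kinetic calcium-dye fluorescence, concentration-response from 15 doses in triplicate.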
# [18] = biological target: Thyrotropin-releasing hormone receptor (Homo sapiens) (UniProt P34981); assay: qHTS assay to identify small molecule agonists of the thyrotropin-releasing hormone receptor (TRHR) signaling pathway (AID 1346891; calls by dose curve; note: series mostly up to about 58 µM)
# Summary of the method: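 Agonist-mode intracellular calcium readout: kinetic fluorescence over 3 min at 1 s intervals after compound addition to TRHR-HEK293 cells (18 h seeded, 2 h dye-loaded at 37 C). Fifteen concentrations, triplicates.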
# [19] = qHTS assay to identify small molecule antagonists of the sonic hedgehog signaling (Shh) pathway (AID 1259369; calls by dose curve; note: nearly all actives have a fitted effect of over 45% in size)
# Summary of the method: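 Conditioned medium drives Shh signalling in 3T3Gli1-Luc cells; compounds in DMSO co-applied, 24hr at 37 C, then luciferase luminescence.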
# [20] = biological target: Androgen receptor (Homo sapiens) (UniProt P10275); assay: qHTS assay to identify small molecule agonists of the androgen receptor (AR) signaling pathway in the presence of an antagonist (AID 1259381; calls by dose curve; note: nearly all actives have a fitted effect of over 15% in size)
# Summary of the method: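 Using human MDA-kb2 cells with an MMTV promoter–luciferase construct (AR and GR response elements), agonist activity is scored under 3.0uM nilutamide (final) co-treatment; 16hr incubation, 37C, luminescence readout via ONE-Glo.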
# Estrogen receptor (Homo sapiens), sequence (P03372 whole entry, looked up): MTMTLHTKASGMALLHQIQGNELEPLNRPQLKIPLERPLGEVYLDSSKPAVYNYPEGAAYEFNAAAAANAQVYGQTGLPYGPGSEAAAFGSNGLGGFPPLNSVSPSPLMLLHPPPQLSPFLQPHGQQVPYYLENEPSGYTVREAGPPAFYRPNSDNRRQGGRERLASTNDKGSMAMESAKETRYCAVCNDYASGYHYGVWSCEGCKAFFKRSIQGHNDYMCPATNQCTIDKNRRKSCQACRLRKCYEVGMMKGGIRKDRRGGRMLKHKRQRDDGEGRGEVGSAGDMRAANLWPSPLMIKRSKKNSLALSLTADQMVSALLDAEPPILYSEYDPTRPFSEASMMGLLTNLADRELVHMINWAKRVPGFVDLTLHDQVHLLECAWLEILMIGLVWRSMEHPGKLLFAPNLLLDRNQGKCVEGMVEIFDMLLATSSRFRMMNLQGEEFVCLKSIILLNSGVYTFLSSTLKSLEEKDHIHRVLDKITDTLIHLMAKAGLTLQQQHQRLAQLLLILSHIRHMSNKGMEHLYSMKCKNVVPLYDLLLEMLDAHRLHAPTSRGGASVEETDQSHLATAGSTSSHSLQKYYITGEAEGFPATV
# Progesterone receptor (Homo sapiens), sequence (P06401 whole entry, looked up): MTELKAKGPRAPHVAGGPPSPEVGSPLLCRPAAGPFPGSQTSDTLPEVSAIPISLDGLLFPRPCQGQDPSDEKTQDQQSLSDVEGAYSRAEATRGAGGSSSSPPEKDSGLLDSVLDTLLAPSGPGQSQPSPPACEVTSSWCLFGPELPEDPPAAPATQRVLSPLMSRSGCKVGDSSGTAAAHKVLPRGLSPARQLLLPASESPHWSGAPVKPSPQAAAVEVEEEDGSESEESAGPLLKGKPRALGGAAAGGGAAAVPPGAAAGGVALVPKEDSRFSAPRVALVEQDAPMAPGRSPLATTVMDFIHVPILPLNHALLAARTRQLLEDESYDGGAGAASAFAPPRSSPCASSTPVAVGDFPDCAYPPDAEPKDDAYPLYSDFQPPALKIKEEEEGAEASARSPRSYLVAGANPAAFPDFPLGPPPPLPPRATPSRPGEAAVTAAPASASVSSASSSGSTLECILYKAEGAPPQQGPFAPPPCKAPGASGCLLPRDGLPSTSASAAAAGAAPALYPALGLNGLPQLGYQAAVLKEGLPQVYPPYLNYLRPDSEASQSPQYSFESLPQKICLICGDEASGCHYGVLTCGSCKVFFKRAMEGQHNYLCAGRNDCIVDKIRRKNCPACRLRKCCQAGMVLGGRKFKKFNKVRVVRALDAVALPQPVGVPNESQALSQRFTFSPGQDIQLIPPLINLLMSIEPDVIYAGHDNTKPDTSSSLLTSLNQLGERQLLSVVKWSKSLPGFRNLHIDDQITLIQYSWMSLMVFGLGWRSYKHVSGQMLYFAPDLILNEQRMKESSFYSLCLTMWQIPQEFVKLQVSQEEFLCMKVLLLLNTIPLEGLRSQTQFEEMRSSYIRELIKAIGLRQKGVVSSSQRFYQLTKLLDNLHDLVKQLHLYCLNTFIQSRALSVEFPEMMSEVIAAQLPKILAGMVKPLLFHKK
# Estrogen receptor beta (Homo sapiens), sequence (Q92731 whole entry, looked up): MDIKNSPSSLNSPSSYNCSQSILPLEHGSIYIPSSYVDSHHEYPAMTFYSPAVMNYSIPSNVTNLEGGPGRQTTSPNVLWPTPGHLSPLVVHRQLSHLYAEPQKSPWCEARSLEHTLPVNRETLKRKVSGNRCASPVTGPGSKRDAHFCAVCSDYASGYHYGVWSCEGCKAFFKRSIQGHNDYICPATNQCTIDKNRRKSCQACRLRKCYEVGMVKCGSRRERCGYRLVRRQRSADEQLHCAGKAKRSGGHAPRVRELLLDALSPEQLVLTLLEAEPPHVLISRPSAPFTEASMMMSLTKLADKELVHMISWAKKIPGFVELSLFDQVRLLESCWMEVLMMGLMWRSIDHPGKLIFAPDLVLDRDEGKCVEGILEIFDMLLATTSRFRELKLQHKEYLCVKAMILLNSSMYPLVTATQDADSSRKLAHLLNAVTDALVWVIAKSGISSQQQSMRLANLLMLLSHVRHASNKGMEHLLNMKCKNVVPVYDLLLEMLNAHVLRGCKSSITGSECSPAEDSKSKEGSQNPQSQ
# Thyrotropin receptor (Homo sapiens), sequence (P16473 whole entry, looked up): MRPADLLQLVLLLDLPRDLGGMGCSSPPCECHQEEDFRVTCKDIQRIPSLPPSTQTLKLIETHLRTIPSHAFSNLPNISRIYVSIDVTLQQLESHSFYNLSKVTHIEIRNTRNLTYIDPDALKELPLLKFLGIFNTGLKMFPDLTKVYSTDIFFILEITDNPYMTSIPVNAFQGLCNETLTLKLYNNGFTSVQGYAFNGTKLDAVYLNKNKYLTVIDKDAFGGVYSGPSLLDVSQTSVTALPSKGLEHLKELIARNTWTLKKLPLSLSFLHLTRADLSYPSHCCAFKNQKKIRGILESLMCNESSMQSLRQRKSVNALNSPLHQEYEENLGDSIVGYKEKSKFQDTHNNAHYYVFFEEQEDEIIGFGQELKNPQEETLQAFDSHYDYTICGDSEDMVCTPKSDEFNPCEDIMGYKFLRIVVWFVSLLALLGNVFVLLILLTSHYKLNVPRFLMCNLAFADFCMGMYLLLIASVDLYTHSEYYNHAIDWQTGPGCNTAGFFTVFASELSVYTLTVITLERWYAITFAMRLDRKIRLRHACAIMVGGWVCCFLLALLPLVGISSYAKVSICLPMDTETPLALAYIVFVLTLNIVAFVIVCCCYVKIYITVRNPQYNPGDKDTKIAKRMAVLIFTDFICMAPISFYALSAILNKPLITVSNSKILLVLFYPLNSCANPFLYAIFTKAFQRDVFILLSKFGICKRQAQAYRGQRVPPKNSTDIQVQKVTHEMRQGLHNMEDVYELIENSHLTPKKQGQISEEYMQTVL
# Thyrotropin-releasing hormone receptor (Homo sapiens), sequence (P34981 whole entry, looked up): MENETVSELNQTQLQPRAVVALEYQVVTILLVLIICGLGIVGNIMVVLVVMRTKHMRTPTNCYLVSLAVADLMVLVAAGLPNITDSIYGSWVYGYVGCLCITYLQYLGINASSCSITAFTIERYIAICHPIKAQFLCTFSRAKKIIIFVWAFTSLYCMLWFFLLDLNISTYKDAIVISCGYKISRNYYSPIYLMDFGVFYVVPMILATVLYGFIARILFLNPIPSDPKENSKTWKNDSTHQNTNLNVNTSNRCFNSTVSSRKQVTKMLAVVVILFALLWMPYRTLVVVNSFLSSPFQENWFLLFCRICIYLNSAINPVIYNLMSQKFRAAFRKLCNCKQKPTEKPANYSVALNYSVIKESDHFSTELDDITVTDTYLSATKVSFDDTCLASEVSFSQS
# Androgen receptor (Homo sapiens), sequence (P10275 whole entry, looked up): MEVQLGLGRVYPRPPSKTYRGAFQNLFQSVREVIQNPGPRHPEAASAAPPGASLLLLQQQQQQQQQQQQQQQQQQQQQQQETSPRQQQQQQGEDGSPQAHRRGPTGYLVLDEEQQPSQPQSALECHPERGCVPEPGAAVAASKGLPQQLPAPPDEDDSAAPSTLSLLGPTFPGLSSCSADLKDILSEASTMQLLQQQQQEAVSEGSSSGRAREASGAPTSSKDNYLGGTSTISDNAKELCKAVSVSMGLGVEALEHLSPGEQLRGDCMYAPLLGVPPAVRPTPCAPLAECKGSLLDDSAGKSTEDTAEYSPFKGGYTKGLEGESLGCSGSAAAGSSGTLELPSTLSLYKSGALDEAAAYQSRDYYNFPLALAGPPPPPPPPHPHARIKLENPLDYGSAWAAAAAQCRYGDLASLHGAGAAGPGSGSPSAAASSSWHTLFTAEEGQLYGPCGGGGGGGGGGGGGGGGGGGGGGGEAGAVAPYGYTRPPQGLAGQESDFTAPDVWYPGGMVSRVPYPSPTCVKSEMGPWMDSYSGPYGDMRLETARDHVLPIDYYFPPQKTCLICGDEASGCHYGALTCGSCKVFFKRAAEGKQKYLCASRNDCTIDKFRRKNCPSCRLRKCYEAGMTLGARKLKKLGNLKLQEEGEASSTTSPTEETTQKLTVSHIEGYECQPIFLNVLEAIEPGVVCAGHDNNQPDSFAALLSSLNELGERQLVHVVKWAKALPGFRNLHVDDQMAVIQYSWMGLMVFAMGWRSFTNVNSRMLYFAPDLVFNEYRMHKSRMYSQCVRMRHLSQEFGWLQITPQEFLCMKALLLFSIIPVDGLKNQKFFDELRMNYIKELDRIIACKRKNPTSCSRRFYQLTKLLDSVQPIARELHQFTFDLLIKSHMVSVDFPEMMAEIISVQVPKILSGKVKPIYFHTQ
structure (smiles),measurement,setting,value
CCC(C(=O)NC(N)=O)c1ccccc1 (configuration not stated),outcome,[1],inactive
same,Potency,[2],inactive
same,Potency,[3],inactive
same,Potency,[4],inactive
same,Potency,[5],inactive
same,Potency,[6],inactive
same,outcome,[7],inactive
same,Potency,[8],inactive
same,outcome,[9],inactive
same,Potency,[10],inactive
same,Potency,[11],inactive
same,Potency,[12],inactive
same,Potency,[13],inactive
same,outcome,[14],inactive
same,outcome,[15],inactive
same,outcome,[16],inactive
same,outcome,[17],inactive
same,outcome,[18],inactive
O=C(O)C(O)[C@H](O)[C@@H](O)[C@H](O)[C@H](O)CO (some centres not stated),outcome,[1],inactive
same,Potency,[2],inactive
same,Potency,[3],inactive
same,Potency,[6],inactive
same,outcome,[7],inactive
same,Potency,[8],inactive
same,outcome,[9],inactive
same,Potency,[11],inactive
same,Potency,[13],49.1 µM (active)
same,outcome,[14],inactive
same,outcome,[15],inactive
same,outcome,[16],inactive
CCCC(C)C(=O)O (configuration not stated),Potency,[19],inactive
same,Potency,[3],inactive
same,Potency,[5],37 µM (active)
same,Potency,[6],inactive
same,outcome,[9],inactive
same,Potency,[10],inactive
same,Potency,[11],inactive
same,Potency,[13],18.5 µM (active)
same,outcome,[15],inactive
same,outcome,[16],inactive
same,outcome,[17],inactive
same,outcome,[18],inactive
CC(CCO)CCCC(C)(C)O (configuration not stated),outcome,[1],inactive
same,Potency,[2],inactive
same,Potency,[3],inactive
same,Potency,[4],inactive
same,Potency,[5],inactive
same,outcome,[9],inactive
same,Potency,[10],inactive
same,Potency,[11],inactive
same,Potency,[12],inactive
same,Potency,[13],inactive
same,outcome,[14],inactive
same,outcome,[15],inactive
same,outcome,[16],inactive
same,outcome,[17],inactive
same,outcome,[18],inactive
COC(=O)[C@H]1[C@H]2C[C@@H]3c4[nH]c5cc(OC)ccc5c4CCN3C[C@H]2C[C@@H](OC(=O)COc2ccc(OC)cc2)[C@@H]1OC,Potency,[19],inactive
same,Potency,[3],inactive
same,Potency,[6],inactive
same,outcome,[9],inactive
same,Potency,[10],inactive
same,Potency,[11],inactive
same,Potency,[12],inactive
same,Potency,[13],inactive
same,outcome,[14],inactive
same,outcome,[15],inactive
same,outcome,[17],inactive
same,outcome,[18],inactive
CC(C)(O)C(=O)c1ccc(OCCO)cc1,outcome,[1],inactive
same,Potency,[2],inactive
same,Potency,[3],inactive
same,Potency,[4],inactive
same,Potency,[5],inactive
same,outcome,[9],inactive
same,Potency,[10],inactive
same,Potency,[11],inactive
same,Potency,[12],inactive
same,Potency,[13],inactive
same,outcome,[14],inactive
same,outcome,[15],inactive
same,outcome,[16],inactive
same,outcome,[17],inactive
same,outcome,[18],inactive
CCCCCCCCCCCCCCCCCCOCC(O)CO (configuration not stated),outcome,[1],inactive
same,Potency,[2],inactive
same,Potency,[3],inactive
same,Potency,[5],inactive
same,Potency,[6],inactive
same,outcome,[7],inactive
same,Potency,[8],inactive
same,Potency,[10],inactive
same,Potency,[11],inactive
same,Potency,[12],inactive
same,Potency,[13],inactive
same,outcome,[14],inactive
same,outcome,[15],inactive
same,outcome,[16],inactive
C=C(C)C(=O)OCCCCCCCCCCCCCCCCCC,activation,[1],0.356% [at 19 µM]
same,"activity, negative = inhibition",[2],-0.254% [at 19 µM]
same,"activity change, negative = cytotoxicity",[3],0.335% [at 19 µM]
same,"activity change, negative = cytotoxicity",[4],-0.0598% [at 19 µM]
same,"activity change, negative = cytotoxicity",[5],13.7% [at 19 µM]
same,activation,[6],0.0113% [at 19 µM]
same,cAMP activity change,[7],-1.57% [at 18.9 µM]
same,"activity change, negative = inhibition",[8],0.559% [at 19 µM]
same,"activity change, negative = cytotoxicity",[9],-3.47% [at 19 µM]
same,activation,[10],1.29% [at 19 µM]
same,"activity change, negative = inhibition",[11],-2.15% [at 18.9 µM]
same,"activity change, negative = cytotoxicity",[12],16.4% [at 18.9 µM]
same,"activity change, negative = cytotoxicity",[13],3.91% [at 19 µM]
same,"viability change, negative = cytotoxic",[14],11% [at 15.8 µM]
same,"activity change, negative = cytotoxicity",[15],16.7% [at 15.8 µM]
same,activation,[16],6.67% [at 15.8 µM]
same,"activity, negative = inhibition",[17],-4.03% [at 10.5 µM]
same,activation,[18],-0.148% [at 11.8 µM]
CCN1CCN(c2cc3c(cc2F)c(=O)c(C(=O)O)cn3C2CC2)CC1,outcome,[1],inactive
same,Potency,[2],inactive
same,Potency,[3],inactive
same,Potency,[4],inactive
same,Potency,[20],inactive
same,Potency,[5],inactive
same,outcome,[7],inactive
same,outcome,[9],inactive
same,Potency,[10],inactive
same,Potency,[11],inactive
same,Potency,[12],inactive
same,Potency,[13],inactive
same,outcome,[14],inactive
same,outcome,[15],inactive
same,outcome,[17],inactive
same,outcome,[18],inactive
